Reference: PMC5540273 (PLoS ONE, 2017)
Values joined by “and” are separate entries in the source; they are usually repeats but may differ in a detail not shown here. Equal values may be shown once. Read-outs that look alike come from different tables or passages of the source.

Tests used:
PHKG1 = conditions: concentration: 1 μM, replicates: in singlicate; n = 1
PHKG2 = conditions: n = 1
PIK3C2B = conditions: n = 1
PIK3C2G = conditions: concentration: 1 μM, replicates: in singlicate; n = 1
PIK3CA = conditions: concentration: 1 μM, replicates: in singlicate; n = 1
PIK3CB = conditions: n = 1
PIK3CD = conditions: n = 1
PIK3CG = conditions: n = 1
PIK4CB = system: T1, PIK4CB; conditions: n = 1
T1 construct: gene PI4KB

PIKFYVE = conditions: concentration: 1 μM, replicates: in singlicate; n = 1
[1] = concentration: 1 μM, replicates: in singlicate
[2] = concentration: 1 μM,replicates: in singlicate, 1 µM
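Further: KINOMEscan kinase panel screen.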

Compound	%Inh (PHKG1) [%]	%Inh (PHKG2; [1]) [%]	%Inh (PIK3C2B; [1]) [%]	%Inh (PIK3C2G) [%]	%Inh (PIK3CA) [%]	%Inh (PIK3CB; [1]) [%]	%Inh (PIK3CD; [1]) [%]	%Inh (PIK3CG; [1]) [%]	%Inh (PIK4CB; [1]) [%]	%Inh (PIKFYVE) [%]	%Inh (PHKG2; [2])	%Inh (PIK3C2B; [2])	%Inh (PIK3CB; [2])	%Inh (PIK3CD; 1 µM)	%Inh (PIK3CG; [2])	%Inh (PIK4CB; [2])
CC(=O)Nc1nc2cnc(Nc3cc(NC(=O)c4cccc(CCC#N)c4)ccc3C)nc2s1	0	8	9	78	2	0	0	8	0	0						
Cc1ccc(C(=O)Nc2ccc(Nc3ccnc4cc(-c5ccccn5)ccc34)cc2O)cc1.Cl [GW440146]	0	0	0	0	0	0	100	0	0	4						
CN1C(=O)C(Nc2ccc(Cl)c(C(=O)O)c2)=C(c2ccc(Cl)cc2)C1=O [SB-404290]	0	0	34	20	7	0	0	23	16	13						
CS(=O)(=O)c1ccc(-c2c(-c3ncn[nH]3)sc(N3CCOCC3)c2C#N)cc1	9	7	0	14	96.9	97.3	65	57	0	40						
Cl.c1ccc(-c2n[nH]cc2-c2ccnc(-c3ccc(CN4CCOCC4)cc3)c2)nc1 [GW776245]	0	14	16	0	0	0	0	33	0	0						
Cl.O=C(Nc1cccc(-c2nn3ncccc3c2-c2ccnc(Nc3cccnc3)n2)c1)c1c(F)cccc1F [GSK312879]	8	18	0	0	0	0	0	0	11	52						
COc1ccc(Nc2nccc(NCCNC(=O)Nc3ccccc3F)n2)cc1 [GSK1379901]	0	0	0	0	0	0	0	0	11	0						
Cc1cc(N2Cc3ccccc3C2)nc(Nc2ccc(S(=O)(=O)N3CCOCC3)cc2)n1.Cl [GSK1669917]	14	0	0	0	0	0	0	48	100	0						
COC(=O)c1c(-c2ccccc2)c2cc(C(=O)O)ccc2c(=O)n1Cc1ccccc1	0	24	3	0	0	13	0	7	0	2						
Cc1ccc(-c2cc(-c3c[nH]nc3-c3ccccn3)ccn2)cc1 [GW684088]	0	27	0	1	2	8	1	4	2	30						
COc1cc2ncnc(Nc3ccc4nc(-c5ccccc5)[nH]c4c3)c2cc1OC.Cl [GW282450]	0	6	0	0	0	0	0	0	0	0						
CCCc1ccc(S(=O)(=O)NC2CCN(c3ccnc(Nc4ccc(F)cc4)n3)C2)cc1 (stereo not drawn) [GSK1379715]	0	0	0	0	0	0	34	0	0	0						
Cc1csc(-c2nc(Nc3ccncc3)c3ccccc3n2)n1 [GW869640]	14	1	37	31	13	50	26	30	57	78						
Cc1ccc(NC(=O)Nc2cccc(Cl)c2)cc1-c1ccc(C(=O)Nc2ccncc2)cc1 [GSK1398468]	0	11	0	0	8	0	0	0	0	2						
COc1cc2ncn(-c3cc(OCC4CCCO4)c(C(N)=O)s3)c2cc1OC (stereo not drawn) [GSK204607]	0	3	0	0	0	0	0	19	0	0						
Cc1cccc(-c2nc(Nc3ccncc3)c3ccccc3n2)n1 [GW855857]	47	3	0	0	0	0	0	0	0	57						
CS(=O)(=O)c1ccc(-c2nc3n(c2-c2ccncc2)CCC3)cc1 [SKF-105942]	3	0	0	0	0	0	0	0	100	0						
CSc1nn2c(=O)cc(N3CCOCC3)nc2n1Cc1cccc(C(F)(F)F)c1C [GSK2363608]	0			0	9					0	5% and 0%	25% and 20%	97% and 100%	94.4% and 94.3%	17% and 16%	14% and 4%
